SMILES strings stand for the structures. For some assays here: Potency and affinity values are given separately.

What all share (design): scale not given: direction of the effect not stated beside the values
For experiment [1], the target named is Protein translocase subunit SecA (Escherichia coli (strain K12)) (UniProt P10408). As to the kind of experiment: Assay to Identify E. coli SecA ATPase Inhibitors. The format is functional. Particulars: 30 µM.
The target of experiment [2] is T1, Ubiquitin-activating enzyme e1, putative (Leishmania donovani (strain BPK282A1)) (UniProt E9BSI1).
T1 sequence (whole entry): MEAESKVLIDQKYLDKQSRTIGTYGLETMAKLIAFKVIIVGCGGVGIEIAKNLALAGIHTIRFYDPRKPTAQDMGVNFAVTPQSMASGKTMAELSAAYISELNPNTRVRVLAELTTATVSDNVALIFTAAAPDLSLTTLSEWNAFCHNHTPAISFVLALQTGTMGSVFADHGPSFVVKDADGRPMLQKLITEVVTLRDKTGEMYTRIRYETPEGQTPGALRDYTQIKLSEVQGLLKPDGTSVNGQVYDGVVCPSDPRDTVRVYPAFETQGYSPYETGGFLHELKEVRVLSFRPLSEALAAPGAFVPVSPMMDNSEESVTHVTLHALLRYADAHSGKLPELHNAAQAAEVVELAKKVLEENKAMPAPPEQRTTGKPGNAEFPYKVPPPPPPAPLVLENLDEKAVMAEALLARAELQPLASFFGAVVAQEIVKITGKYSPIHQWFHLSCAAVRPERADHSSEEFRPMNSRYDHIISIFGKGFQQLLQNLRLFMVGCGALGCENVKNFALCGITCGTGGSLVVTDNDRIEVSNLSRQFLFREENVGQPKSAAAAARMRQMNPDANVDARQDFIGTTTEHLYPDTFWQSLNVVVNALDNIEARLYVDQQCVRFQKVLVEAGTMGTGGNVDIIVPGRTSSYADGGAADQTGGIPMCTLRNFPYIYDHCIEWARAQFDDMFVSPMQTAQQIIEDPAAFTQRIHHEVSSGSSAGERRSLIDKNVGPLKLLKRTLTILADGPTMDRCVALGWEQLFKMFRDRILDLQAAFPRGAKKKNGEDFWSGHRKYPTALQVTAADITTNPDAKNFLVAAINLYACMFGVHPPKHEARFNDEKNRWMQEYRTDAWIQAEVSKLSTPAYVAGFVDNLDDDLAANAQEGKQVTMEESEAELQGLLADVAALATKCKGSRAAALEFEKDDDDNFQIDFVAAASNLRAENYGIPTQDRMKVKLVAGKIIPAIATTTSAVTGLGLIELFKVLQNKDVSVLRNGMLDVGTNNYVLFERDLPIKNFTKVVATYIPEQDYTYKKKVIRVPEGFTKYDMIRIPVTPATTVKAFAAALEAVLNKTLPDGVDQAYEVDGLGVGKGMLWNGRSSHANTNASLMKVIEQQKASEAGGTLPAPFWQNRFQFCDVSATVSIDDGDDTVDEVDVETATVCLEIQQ
Nature of the experiment: Leishmania donovani Ubiquitin Activating Enzyme (LdE1). The experiment is classed as functional. Particulars: 30 µM.

For experiment [3], the target named is Sialic acid-binding Ig-like lectin 9 (Homo sapiens) (UniProt Q9Y336). As to the kind of experiment: Hs-Siglec9 ALPHAscreen SOP 20170721. Particulars: 10 µM.
Sialic acid-binding Ig-like lectin 9 (Homo sapiens), sequence (Q9Y336 whole entry): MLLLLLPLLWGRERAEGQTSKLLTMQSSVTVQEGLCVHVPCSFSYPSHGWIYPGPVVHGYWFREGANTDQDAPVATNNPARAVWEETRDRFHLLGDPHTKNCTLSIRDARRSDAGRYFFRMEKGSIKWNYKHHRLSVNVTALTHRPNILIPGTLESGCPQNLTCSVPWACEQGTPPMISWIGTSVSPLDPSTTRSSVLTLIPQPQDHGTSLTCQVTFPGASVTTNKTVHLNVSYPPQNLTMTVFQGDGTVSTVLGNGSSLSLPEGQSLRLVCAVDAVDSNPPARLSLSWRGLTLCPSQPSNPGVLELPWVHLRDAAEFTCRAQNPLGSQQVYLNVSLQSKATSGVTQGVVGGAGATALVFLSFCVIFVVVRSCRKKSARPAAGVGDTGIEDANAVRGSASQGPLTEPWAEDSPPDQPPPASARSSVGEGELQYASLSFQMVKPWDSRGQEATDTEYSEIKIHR
The subject of another experiment is Trypanosoma cruzi. As to the kind of experiment: Trypanosoma cruzi phosphomannomutase and mannose-1-phosphate guanylyltransferase assay. The experiment is classed as functional. Particulars: 10 µM.
For experiment [4], the target named is T2, Arginase-2, mitochondrial (Homo sapiens) (UniProt P78540).
T2 sequence (whole entry): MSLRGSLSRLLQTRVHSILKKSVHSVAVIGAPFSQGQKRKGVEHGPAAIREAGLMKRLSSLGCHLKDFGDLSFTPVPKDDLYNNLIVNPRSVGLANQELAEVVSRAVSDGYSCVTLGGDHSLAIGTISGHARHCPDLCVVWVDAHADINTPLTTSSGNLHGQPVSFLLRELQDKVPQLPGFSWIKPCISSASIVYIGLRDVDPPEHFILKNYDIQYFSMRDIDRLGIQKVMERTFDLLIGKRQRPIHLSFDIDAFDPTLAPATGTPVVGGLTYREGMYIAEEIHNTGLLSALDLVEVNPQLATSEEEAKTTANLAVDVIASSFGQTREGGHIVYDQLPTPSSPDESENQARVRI
Nature of the experiment: in vitro enzyme assay to detect the production of urea directly proportional to the activity of Arginase II. Note: in the data most compounds retested in dose-response had high values. The format is functional. Particulars: 33.3 µM.

In experiment [5] the target is T3, Proteasome subunit beta (Trypanosoma cruzi) (UniProt O96673).
T3 sequence (whole entry): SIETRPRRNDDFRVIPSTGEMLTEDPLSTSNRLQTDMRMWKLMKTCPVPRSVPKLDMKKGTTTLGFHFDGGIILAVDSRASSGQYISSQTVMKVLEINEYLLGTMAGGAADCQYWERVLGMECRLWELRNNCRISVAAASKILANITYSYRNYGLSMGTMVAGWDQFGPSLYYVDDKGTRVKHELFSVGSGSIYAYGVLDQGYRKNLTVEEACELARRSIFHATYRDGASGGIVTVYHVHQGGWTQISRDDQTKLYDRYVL
Nature of the experiment: Trypanosoma cruzi proteasome chymotrypsin-like activity (TcProtChymo) assay. Note: in the data most compounds retested in dose-response had high values. The experiment is classed as functional. Particulars: 9.37 µM.

For another experiment, the species on record is Homo sapiens. Nature of the experiment: To identify inhibition of the IFN signalling (Jak-Stat) pathway via expression of an eGFP reporter gene under the control of an IFN-stimulated response element (ISRE) containing MxA promoter. The format is functional. Particulars: 30 µM. A general note: A reporter such as luciferase makes a cellular process visible.

Experiment [6] has as its target T4, Tyrosyl-tRNA synthetase, putative (Trypanosoma cruzi (strain CL Brener)) (UniProt Q4DSP6).
T4 sequence (whole entry): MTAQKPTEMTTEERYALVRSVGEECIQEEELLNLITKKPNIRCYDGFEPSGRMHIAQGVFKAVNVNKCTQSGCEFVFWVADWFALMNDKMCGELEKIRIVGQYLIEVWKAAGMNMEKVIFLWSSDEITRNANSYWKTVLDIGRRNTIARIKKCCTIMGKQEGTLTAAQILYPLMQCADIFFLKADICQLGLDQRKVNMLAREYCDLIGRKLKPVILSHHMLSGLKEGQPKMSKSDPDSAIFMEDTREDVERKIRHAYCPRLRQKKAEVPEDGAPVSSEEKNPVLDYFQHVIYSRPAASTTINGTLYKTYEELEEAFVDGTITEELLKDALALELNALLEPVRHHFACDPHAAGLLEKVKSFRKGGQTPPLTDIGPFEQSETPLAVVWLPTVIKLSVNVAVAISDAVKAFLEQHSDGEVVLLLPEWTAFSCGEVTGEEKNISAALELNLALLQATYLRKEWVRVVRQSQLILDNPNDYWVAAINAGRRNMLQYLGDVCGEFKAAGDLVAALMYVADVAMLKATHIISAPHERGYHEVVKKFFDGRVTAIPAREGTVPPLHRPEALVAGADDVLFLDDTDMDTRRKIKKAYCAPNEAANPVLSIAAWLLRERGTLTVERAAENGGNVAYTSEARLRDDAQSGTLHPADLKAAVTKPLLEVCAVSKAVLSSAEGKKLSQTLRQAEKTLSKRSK
Nature of the experiment: Trypanosoma cruzi tyrosyl tRNA synthetase (TcYRS) _High Tyrosine SOP. Note: in the data most compounds retested in dose-response had high values. The experiment is classed as functional. Particulars: 30 µM.

In experiment [7] the target is T4, Tyrosyl-tRNA synthetase, putative (Trypanosoma cruzi (strain CL Brener)). As to the kind of experiment: Trypanosoma cruzi tyrosyl tRNA synthetase (TcYRS) SOP. The format is functional. Particulars: 30 µM.
Experiment [8] concerns the target Chromo domain-containing protein 1 (Saccharomyces cerevisiae (strain ATCC 204508 / S288c) (Baker's yeast)) (UniProt P32657). Nature of the experiment: ScCHD-1 Enzyme Inhibition Assay. Note: in the data most compounds retested in dose-response had high values. The experiment is classed as functional. Particulars: 30 µM.

Protein translocase subunit SecA (Escherichia coli (strain K12)), sequence (P10408 whole entry): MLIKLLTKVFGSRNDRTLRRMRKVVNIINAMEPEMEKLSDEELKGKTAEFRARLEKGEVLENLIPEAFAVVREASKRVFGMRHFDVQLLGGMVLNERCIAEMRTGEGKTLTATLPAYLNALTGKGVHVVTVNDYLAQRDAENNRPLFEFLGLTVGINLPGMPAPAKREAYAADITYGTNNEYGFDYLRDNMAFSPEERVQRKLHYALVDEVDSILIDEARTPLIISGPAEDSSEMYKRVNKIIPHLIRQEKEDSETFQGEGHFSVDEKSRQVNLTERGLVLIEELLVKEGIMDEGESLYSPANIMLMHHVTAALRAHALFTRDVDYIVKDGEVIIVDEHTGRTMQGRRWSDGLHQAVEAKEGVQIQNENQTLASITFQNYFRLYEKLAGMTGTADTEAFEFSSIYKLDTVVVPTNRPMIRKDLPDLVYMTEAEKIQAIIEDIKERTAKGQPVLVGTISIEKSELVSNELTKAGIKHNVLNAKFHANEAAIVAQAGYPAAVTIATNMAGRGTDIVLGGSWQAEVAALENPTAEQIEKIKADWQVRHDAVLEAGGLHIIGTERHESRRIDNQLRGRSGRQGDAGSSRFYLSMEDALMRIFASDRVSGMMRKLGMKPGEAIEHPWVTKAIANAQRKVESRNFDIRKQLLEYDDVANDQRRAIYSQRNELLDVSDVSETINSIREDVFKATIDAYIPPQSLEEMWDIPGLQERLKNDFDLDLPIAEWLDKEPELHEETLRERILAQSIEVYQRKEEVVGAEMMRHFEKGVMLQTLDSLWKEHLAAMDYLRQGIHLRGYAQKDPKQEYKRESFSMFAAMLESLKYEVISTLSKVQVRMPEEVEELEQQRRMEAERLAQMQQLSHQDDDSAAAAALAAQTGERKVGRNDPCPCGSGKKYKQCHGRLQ
Chromo domain-containing protein 1 (Saccharomyces cerevisiae (strain ATCC 204508 / S288c) (Baker's yeast)), sequence (P32657 whole entry, the tested form may be a part): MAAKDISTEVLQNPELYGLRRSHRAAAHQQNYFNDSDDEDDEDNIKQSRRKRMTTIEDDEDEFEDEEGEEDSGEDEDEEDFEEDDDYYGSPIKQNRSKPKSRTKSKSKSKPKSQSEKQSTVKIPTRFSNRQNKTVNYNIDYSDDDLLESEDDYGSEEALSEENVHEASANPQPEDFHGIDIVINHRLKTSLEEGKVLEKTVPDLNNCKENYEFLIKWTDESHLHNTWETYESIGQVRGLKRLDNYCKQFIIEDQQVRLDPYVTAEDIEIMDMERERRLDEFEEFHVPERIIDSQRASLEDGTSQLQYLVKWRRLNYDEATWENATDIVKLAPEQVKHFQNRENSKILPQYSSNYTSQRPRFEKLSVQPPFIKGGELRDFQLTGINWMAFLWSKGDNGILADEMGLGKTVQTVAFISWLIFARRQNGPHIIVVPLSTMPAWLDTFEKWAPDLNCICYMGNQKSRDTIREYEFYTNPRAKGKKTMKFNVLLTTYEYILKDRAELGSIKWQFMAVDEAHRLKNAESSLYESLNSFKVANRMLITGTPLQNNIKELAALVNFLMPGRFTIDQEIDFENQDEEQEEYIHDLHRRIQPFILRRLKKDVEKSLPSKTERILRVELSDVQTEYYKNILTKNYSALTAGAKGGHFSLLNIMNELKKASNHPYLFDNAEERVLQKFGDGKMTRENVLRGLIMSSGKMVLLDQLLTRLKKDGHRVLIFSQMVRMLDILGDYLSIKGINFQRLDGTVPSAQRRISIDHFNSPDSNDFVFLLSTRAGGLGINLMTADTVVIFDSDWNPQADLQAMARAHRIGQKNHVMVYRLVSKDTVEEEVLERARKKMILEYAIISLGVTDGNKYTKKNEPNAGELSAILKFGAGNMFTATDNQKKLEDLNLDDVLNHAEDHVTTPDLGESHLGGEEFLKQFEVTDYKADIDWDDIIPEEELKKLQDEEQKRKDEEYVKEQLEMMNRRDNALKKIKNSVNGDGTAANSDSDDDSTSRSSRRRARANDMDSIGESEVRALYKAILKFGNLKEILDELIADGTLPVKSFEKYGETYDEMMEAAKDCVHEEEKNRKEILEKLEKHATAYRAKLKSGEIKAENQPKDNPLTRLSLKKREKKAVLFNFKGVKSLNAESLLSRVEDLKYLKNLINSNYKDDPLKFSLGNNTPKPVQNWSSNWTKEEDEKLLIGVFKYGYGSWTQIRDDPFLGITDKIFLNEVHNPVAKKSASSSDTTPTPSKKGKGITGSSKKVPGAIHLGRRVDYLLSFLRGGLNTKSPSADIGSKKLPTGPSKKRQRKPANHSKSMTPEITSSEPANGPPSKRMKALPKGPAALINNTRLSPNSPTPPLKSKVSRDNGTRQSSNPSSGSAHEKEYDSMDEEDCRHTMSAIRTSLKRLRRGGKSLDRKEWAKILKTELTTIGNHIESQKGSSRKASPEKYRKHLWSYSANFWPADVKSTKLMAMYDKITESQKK

Consider `O=C(O)c1csc(S(=O)(=O)Nc2cccc(OC(F)F)c2)c1`, for which the Percent Effect in experiment [1] is -5.06%; in experiment [2] it was -7.69%; in [3] it was -2.43%; in the experiment with Trypanosoma cruzi, -1.03%; in [4], 5.74%; in experiment [5] it was 8.11%. In addition, the Percent Effect in the experiment listed under Homo sapiens was 2.87%; in [6], -5.26%; in experiment [7], 1.21%; in [8], -6.19%.

In the case of `CC(C)(C)c1nnc(CN2CCCC(Cn3cncn3)C2)o1` (stereo not given), the Percent Effect is -2.1% in experiment [1]; -2.56% in experiment [2]; 0.0313% in [3]; 4.41% in the experiment on Trypanosoma cruzi; 0.41% in experiment [4]; -1.79% in [5]. Further, the Percent Effect in the experiment listed under Homo sapiens is 8%; in experiment [6] it was 2.39%; in experiment [7] it was 1.21%; in experiment [8], -1.8%.

As for `CNC(=O)c1ccc(C2CN(C(=O)COC)CCO2)nc1` (stereo not given), the Percent Effect was 0.488% in experiment [1]; 9.33% in experiment [2]; 3.63% in experiment [3]; -4.14% with Trypanosoma cruzi; 3.54% in [4]; 7.39% in experiment [5]. Further, the Percent Effect in the experiment filed under Homo sapiens was 0.241%; in [6], 2.12%; in experiment [7], 7.5%; in experiment [8] it was -21.4%.

Turning to `Cc1cc(C(=O)NC2CCc3nc(C)cn3C2)[nH]n1` (stereo not given), the Percent Effect was -3.96% in experiment [1]; 2.67% in experiment [2]; 4.26% in [3]; -0.803% in the experiment with Trypanosoma cruzi; 1.77% in experiment [4]; 5.68% in experiment [5]. The Percent Effect is 3.16% in the experiment filed under Homo sapiens, 3.68% in [6], 5.13% in experiment [7] and -7.74% in [8].

As to `O=C(c1ccnnc1)N1C[C@@H](OCC2CCOCC2)[C@H]2OCCC[C@H]21`, the Percent Effect is -4.07% in [1]; 1.3% in experiment [2]; 6.81% in experiment [3]; 5.55% in the experiment on Trypanosoma cruzi; 14.6% in experiment [4]; 0.618% in experiment [5]. Further, the Percent Effect is -6.79% in the experiment filed under Homo sapiens, 0.526% in [6], 7.69% in [7] and 96% in experiment [8].

Consider `Cn1c(CN2CCCC2c2noc(C3CC3)n2)cc(=O)n(C)c1=O` (stereo not given), for which the Percent Effect in experiment [1] is -8.17%; in experiment [2], 2.67%; in experiment [3] it was -1.87%; in the experiment on Trypanosoma cruzi, -3.01%; in experiment [4], -3.99%; in experiment [5], 5.85%. Moreover, the Percent Effect in the experiment filed under Homo sapiens is 13.9%; in [6], 0.526%; in [7], 0%; in experiment [8], -5.06%.

In the case of `O=C(c1ccccn1)N1Cc2nccn2CC(CN2CCOCC2)C1` (stereo not given), the Percent Effect in experiment [1] was -4.41%; in [2], 9.09%; in experiment [3] it was -2.41%; in the experiment with Trypanosoma cruzi, -2.63%; in experiment [4], 5.67%; in [5], 8.56%. The Percent Effect in the experiment listed under Homo sapiens was determined as 4.82%; in experiment [6] it was 12.1%; in experiment [7], 15.4%; in experiment [8] it was 1.74%.

Regarding `COC(=O)C1CCN(C(=O)c2ccc(C)c(NS(C)(=O)=O)c2)CC1`, the Percent Effect in experiment [1] was -9.4%; in experiment [2], -5.41%; in [3], -2.25%; in the experiment with Trypanosoma cruzi it was -3.2%; in [4] it was -3.85%; in experiment [5] it was 8.9%. Moreover, the Percent Effect in the experiment listed under Homo sapiens is -0.867%; in experiment [6], 1.6%; in experiment [7], 2.44%; in [8] it was 5.38%.

As for `NC[C@H]1CC[C@H](C(NC(=O)c2ccccc2)c2ccccn2)CC1` (stereo not given in full), the Percent Effect is -0.915% in [1]; 12% in [2]; -7.17% in experiment [3]; 4.54% with Trypanosoma cruzi; -2.21% in experiment [4]; 13.3% in experiment [5]. Also, the Percent Effect was -1.97% in the experiment listed under Homo sapiens, 10.6% in experiment [6], 25% in experiment [7] and -27.6% in [8].

As to `Cc1ncncc1C(=O)Nc1cnn(CC(=O)NC2CCCC2)c1`, the Percent Effect in experiment [1] is -3.38%; in experiment [2], 20%; in experiment [3], 2.3%; with Trypanosoma cruzi, 2.96%; in experiment [4], -0.443%; in [5], 10.8%. Also, the Percent Effect in the experiment filed under Homo sapiens is 8.96%; in [6], 1.06%; in experiment [7], 12.5%; in experiment [8] it was -20.3%.

Turning to `Cn1cc(-c2nc(CNCCn3cccn3)cs2)cn1`, the Percent Effect in experiment [1] is 3.44%; in [2], 10.3%; in experiment [3], -15.7%; in the experiment with Trypanosoma cruzi it was -6.67%; in experiment [4], -0.41%; in experiment [5], 16%. Besides, the Percent Effect in the experiment listed under Homo sapiens is 32.9%; in experiment [6], 8.13%; in experiment [7] it was 13.2%; in experiment [8], 27.9%.
